Experimental data: ChEMBL document CHEMBL3988442, “University of Dundee, Small-Polar-MMV Screening Library” (2021)
About 30 (0.04%) of roughly 69,000 compounds showed an effect of 50% or more. This excerpt belongs to a sample that is enriched for strong results.

molecular target: T1, Histidine--tRNA ligase (Trypanosoma cruzi (strain CL Brener)) (UniProt Q4DA54); test: Trypanosoma cruzi histidyl tRNA synthetase (Tc-HisRS); assay type: functional; parameters: scale not given: direction of the effect not stated beside the values; details: 30 µM
T1 sequence (whole entry): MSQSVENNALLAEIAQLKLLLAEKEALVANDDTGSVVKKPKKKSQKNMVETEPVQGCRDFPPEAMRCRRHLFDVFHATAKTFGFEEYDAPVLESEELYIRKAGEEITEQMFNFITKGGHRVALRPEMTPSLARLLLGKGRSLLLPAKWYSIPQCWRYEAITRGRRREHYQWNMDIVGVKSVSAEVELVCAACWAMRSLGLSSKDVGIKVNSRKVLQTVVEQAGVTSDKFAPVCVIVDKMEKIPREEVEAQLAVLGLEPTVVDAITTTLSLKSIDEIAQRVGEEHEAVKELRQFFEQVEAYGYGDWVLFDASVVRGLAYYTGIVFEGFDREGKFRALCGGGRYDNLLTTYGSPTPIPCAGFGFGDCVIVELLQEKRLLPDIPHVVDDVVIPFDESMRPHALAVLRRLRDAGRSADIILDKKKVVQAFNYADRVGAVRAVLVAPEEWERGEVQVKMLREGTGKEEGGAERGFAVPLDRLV

In order of rising Percent Effect:
1. CC(C)=CCN1C[C@H]2CC[C@@H]1CN(C(=O)c1ccc3c(c1)OCO3)C2  -7.73%
2. COc1ccc(N2Cc3nc(N4CCCC4)ncc3C2=O)cc1Cl  -3.73%
3. O=C(OCc1ccccc1)N1CC[C@H]2CC(CO)O[C@@H]2C1 (some centres not stated)  -3.09%
4. CC(C)COC[C@@H]1CC[C@H]2[C@H](CCN2C(=O)c2ccncc2F)O1  -2.8%
5. CC(C)=CCN1C(=O)[C@H]2CC[C@@H]1CN(c1ncccc1C(N)=O)C2  -2.41%
6. Cc1cnc(N2CC[C@@H]3OC(COCC(=O)N(C)C)CC[C@@H]32)nc1 (some centres not stated)  -0.614%
7. CC(C)N1[C@H](Cn2cncn2)C[C@@H]2CN(Cc3ccsc3)CC[C@@H]21  0%
8. O=C(c1ccco1)N1CC[C@H]2[C@H]1CC(=O)N2c1cccnc1  0%
9. O=C(CC1CC1)N[C@@H]1CN(C(=O)c2cccs2)C[C@@H]2CCCO[C@@H]21  0%
10. C1CC(CN2C[C@@H]3C[C@@H](c4nnc(C5CC5)o4)O[C@@H]3C2)C1  0%
11. O=C1C[C@H]2[C@@H](CCN2C(=O)Cc2cccs2)N1Cc1cccnc1  0.752%
12. O=C([C@H]1C[C@@H]2CCN(c3cccc(F)c3)C[C@H]2O1)N1CCCC1  0.952%
13. CNC(=O)[C@H]1C[C@@H]2CN(C(=O)NC(C)C)C[C@H]1O2  1.03%
14. CC(C)CN1CCS(=O)(=O)[C@@H]2CCN(S(=O)(=O)C3CC3)CC[C@@H]21  1.07%
15. CCc1cc(N[C@H]2CC[C@@H](N)CC2)n2nc(C)c(C)c2n1  1.34%
16. O=C(c1ccnnc1)N1CCN2C[C@H](Oc3cccc(F)c3)C[C@H]2C1  1.62%
17. COc1ccc(CNC(=O)Nc2ccc(CN3CCOC3=O)cc2)cc1  2.12%
18. O=C(NCc1ccoc1)Nc1ccc(CN2CCOC2=O)cc1  3.25%
19. COCCN1CCN(Cc2nccs2)[C@H]2CS(=O)(=O)C[C@H]21  4.08%
20. CCO[C@@H]1CC[C@H]2[C@H]1OCCN2CCOCc1ccccc1  4.12%
21. COCCNC(=O)[C@@]12CCO[C@@H]1CCN(Cc1scnc1C)C2  4.3%
22. Cn1nccc1C(=O)N1CCN(C(=O)C2CC2)[C@@H]2CS(=O)(=O)C[C@@H]21  4.47%
23. O=C1N(CC2CC2)CCC12CCN(c1ncccn1)CC2  4.51%
24. CCN1CC[C@@]2(C(=O)N3CCOCC3)CCN(C(=O)C(C)C)CC[C@@H]12  4.85%
25. CNc1cc(-c2ccc(COCCN)cc2)c2cc[nH]c2n1  4.88%
26. Cc1ccc(N2CC3(CCN(c4nccs4)C3)C2)nn1  4.96%
27. COC[C@@]12CCC[C@@H]1CN(C(=O)N1CCCC1)C2  5.03%
28. CN(Cc1cccs1)C1CCC[C@@H]2CN(C(=O)c3cccn3C)C[C@H]12 (some centres not stated)  5.06%
29. O=C(NC1CC1)N1C[C@H]2CN(Cc3cccc(F)c3)C(=O)[C@H]2C1  5.88%
30. O=C(N1CCCC1)N1CC[C@H]2[C@H]1CCN2c1ncccn1  6.8%
31. O=S1(=O)CCN(Cc2cccnc2)[C@H]2CCN(c3ncccn3)CC[C@H]21  6.95%
32. CN1C(Cn2cccn2)C[C@@H]2CN(Cc3cnn(C)c3)CC[C@@H]21 (some centres not stated)  7%
33. Cc1cccnc1CN1CCN(CC(=O)N(C)C)[C@@H]2CS(=O)(=O)C[C@@H]21  7.03%
34. CCC1=N[C@@]2(CC[C@@H]3CN(Cc4ccc(C)cc4)C[C@@H]32)C(=O)N1C  7.41%
35. Cc1nnc(NC(=O)NCc2ccoc2)s1  7.43%
36. CC(C)CN1C(=O)CO[C@@H]2CN(C(=O)CC(F)(F)F)C[C@H]21  7.53%
37. CC(C)CS(=O)(=O)N1C[C@H]2C[C@H](C(=O)N3CCN(C)CC3)[C@@H](C1)O2  7.78%
38. COC(=O)c1ccc(CNC(=O)Nc2ccc(=O)n(C)c2)cc1  7.79%
39. Cc1cc(C)nc(N2C[C@H]3OC(=O)N(CCc4cccc(Cl)c4)[C@H]3C2)n1  7.82%
40. Cn1cc(N2C(=O)CC[C@@H]3[C@H]2CCN3C(=O)c2cscn2)cn1  8.16%
41. Cc1nc(CN2C(=O)CC[C@@H]3[C@H]2CCN3C(=O)c2ccno2)cs1  8.87%
42. CC(C)NC(=O)[C@H]1C[C@@H]2CN(C(=O)NCc3ccccc3)C[C@H]1O2  9.09%
43. CN1CCN2CCN(Cc3cnc(NCc4ccccc4)nc3)CC2C1 (configuration not stated)  9.88%
44. O=C1O[C@@H]2CN(Cc3ccccc3F)C[C@@H]2N1CCCN1CCOCC1  10.2%
45. COc1ccc(CN2C[C@@H]3CC[C@H](C2)N(Cc2snnc2C)C3)cc1  11.4%
46. Cc1ccc(N2CCCC3(COCCN(c4nccs4)C3)C2)nn1 (configuration not stated)  12.4%
47. Cc1cccc(C(=O)N2C[C@H](NS(C)(=O)=O)[C@@H]3OCCC[C@@H]32)n1  12.6%
48. CN(Cc1ccsc1)C(=O)Nc1ccc(=O)n(C)c1  13%
49. Cn1cc(NC(=O)CCc2ccsc2)ccc1=O  18.2%
50. Cn1cc(NC(=O)N2CCC2c2ccccc2)ccc1=O (configuration not stated)  22.6%
51. c1ccc2c(c1)N(CC1CCOC1)CC21CCN(c2cnccn2)CC1 (configuration not stated)  29.6%
52. CN1CCCCC1c1ncc2c(n1)CCN(Cc1ccc(Cl)c(F)c1)C2 (configuration not stated)  30%
53. Cn1cc(NC(=O)N2CCCC2c2cccnc2)ccc1=O (configuration not stated)  38.6%
54. CNc1cc(-c2ccccc2CN)c2cc[nH]c2n1  40.2%
55. c1ccc(CNc2ncc(CN3CCCN4CCC[C@H]4C3)cn2)cc1  48.1%
56. Cc1ccc(N2CCC3(CC2)COCCN(c2nccs2)C3)nn1  62.3%
57. c1cnc(N2CCC3(CC2)CN(CC2CC2)c2ccccc23)nc1  66.2%
58. Cn1cc(NC(=O)N2CCCC2c2ccccn2)ccc1=O (configuration not stated)  69.3%
59. Cn1cc(NC(=O)NCc2ccoc2)ccc1=O  72.7%
60. Cn1cc(NC(=O)NCc2ccsc2)ccc1=O  72.7%
61. COc1ccc(CNC(=O)Nc2ccc(=O)n(C)c2)cc1  76.6%
62. CNc1cc(-c2cccc(CN)c2)c2cc[nH]c2n1  81.7%
